Consider 75 compounds from PubChem BioAssay AID1511 (Johns Hopkins Ion Channel Center, 2009).

Out of some 310,000 compounds screened, about 1,600 (0.52%) were called active. The sample holds actives, similar compounds and a random draw of the others, so the mix is not that of the screen. Unmarked numbers belong to inactive results.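 How the source made its calls: active means activation above the mean of controls blocked by dofetilide plus 5 SD; inactive means the rest.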 Square brackets hold non-standard residues; d marks the D form. Peptide text beside a SMILES is read from it. ξ: configuration not given here. ξM = CSCCC(N)C(=O)O

Chain of Voltage-gated inwardly rectifying potassium channel KCNH2 (Homo sapiens) (Q12809 whole entry, looked up): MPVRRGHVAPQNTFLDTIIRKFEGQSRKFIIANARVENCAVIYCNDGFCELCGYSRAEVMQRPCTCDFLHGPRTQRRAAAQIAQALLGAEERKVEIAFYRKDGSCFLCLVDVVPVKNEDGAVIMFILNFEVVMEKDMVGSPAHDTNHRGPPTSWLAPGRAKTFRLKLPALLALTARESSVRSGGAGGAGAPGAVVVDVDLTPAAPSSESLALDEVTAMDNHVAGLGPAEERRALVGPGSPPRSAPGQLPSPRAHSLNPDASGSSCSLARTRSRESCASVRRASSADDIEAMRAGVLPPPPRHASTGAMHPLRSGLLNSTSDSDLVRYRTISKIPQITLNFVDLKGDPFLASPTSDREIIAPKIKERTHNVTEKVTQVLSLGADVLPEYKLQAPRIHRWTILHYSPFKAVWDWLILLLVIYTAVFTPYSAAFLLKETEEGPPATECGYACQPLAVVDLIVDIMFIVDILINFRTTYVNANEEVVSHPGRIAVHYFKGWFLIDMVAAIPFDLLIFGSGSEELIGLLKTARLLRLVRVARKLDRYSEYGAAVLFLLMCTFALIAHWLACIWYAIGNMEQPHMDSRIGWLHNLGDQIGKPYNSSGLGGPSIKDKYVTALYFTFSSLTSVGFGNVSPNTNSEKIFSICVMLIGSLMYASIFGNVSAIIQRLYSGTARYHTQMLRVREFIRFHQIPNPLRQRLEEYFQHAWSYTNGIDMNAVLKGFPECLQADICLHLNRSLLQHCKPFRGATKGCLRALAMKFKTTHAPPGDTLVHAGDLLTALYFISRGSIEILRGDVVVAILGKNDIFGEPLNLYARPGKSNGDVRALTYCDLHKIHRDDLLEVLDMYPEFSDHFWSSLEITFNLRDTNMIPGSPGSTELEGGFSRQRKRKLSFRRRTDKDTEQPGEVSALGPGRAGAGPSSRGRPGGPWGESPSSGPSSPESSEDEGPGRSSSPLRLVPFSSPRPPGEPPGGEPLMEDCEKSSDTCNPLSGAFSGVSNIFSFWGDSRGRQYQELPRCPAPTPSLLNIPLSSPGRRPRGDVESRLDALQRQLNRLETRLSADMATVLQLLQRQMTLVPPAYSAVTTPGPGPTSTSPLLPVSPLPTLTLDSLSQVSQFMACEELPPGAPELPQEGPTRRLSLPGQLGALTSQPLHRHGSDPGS

This experiment has as its target Voltage-gated inwardly rectifying potassium channel KCNH2 (Homo sapiens) (UniProt Q12809). In words: compounds relieving dofetilide block of hERG – cell-based, CHO-hERG, FluxOR thallium flux, dofetilide IC70, primary screen (AID 1511).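 Further: thallium influx through hERG after potassium depolarization seen as dye fluorescence rise.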 The conditions noted are these: dofetilide IC70 present, at 10 µM, active compounds read high.
Turning to `O=C(/C=C/c1cccs1)NCc1cccnc1`, the activation (rescue from dofetilide block), less the hit threshold was -8.68%. In the case of `Cc1ccc(/C=N/NC(=O)c2cc3ccccc3cc2O)o1` it was 41.5% (active); in that of `Cc1cc(C)c(NC(=O)CSc2nc3ccncc3[nH]2)c(C)c1`, -2.72%. For `FC(F)(F)c1ccnc(Oc2ccc(C3=NCCS3)cc2)c1`, the activation (rescue from dofetilide block), less the hit threshold is -5.42%. The same measure for `NS(=O)(=O)c1ccc(CNC(=O)c2ccc(Cl)cc2[N+](=O)[O-])cc1`: -2.96%. Consider `O=C(O)CN(Cc1ccco1)S(=O)(=O)c1ccc(F)cc1`, for which the activation (rescue from dofetilide block), less the hit threshold was -6.3%. The same measure for `C=CCc1cc(S(=O)(=O)c2ccc(O)c(CC=C)c2)ccc1O`: -8.79%; for `CC(C)c1ccc(S(=O)(=O)NC2CCCC2)cc1`: -6%.

Take `C=CCNC(=S)NNC(=O)c1cc(Cl)ccc1OC`: the activation (rescue from dofetilide block), less the hit threshold is -3.41%. For `COCCN1C=C2C(=O)C(C)(OC(=O)C3CCCC3)C(=O)C=C2C=C1c1ccsc1` (stereo not given), the activation (rescue from dofetilide block), less the hit threshold is -7.58%.

On to `Cc1nc(-c2ccc(Cl)cc2)sc1C(=O)NN`, for which the activation (rescue from dofetilide block), less the hit threshold was -10.7%. On to `COc1cc(NS(=O)(=O)c2ccc3ccccc3c2)c2ncccc2c1`, for which the activation (rescue from dofetilide block), less the hit threshold was 5.48% (active). As to `O=C1CCCC2=C1C(c1ccccc1)n1c(s/c(=C/c3cccc(F)c3)c1=O)=N2` (stereo not given), the activation (rescue from dofetilide block), less the hit threshold is 5.71% (active). The same measure for `CN(CCc1cn[nH]c1)C(=O)CC1C(=O)NCCN1Cc1cccc(Oc2ccccc2)c1` (stereo not given): -5.68%. In the case of `Cc1cccc(NC(=S)NCCN(C2CCCCC2)C2CCCC2)c1` it was -7.92%. In the case of `CS(=O)(=O)c1sc(C(=O)NC(=S)Nc2ccc(OC(F)(F)F)cc2)c2c1C=CCC2` it was 6.46% (active); in that of `O=C(CN(CC1CCCO1)C(=O)CNS(=O)(=O)c1ccccc1)NCc1ccccc1` (stereo not given), -7.03%. Take `CCOC(=O)/C=C/C(=O)OCC(=O)NC(c1ccccc1)c1ccccc1`: the activation (rescue from dofetilide block), less the hit threshold is -0.47%. Take `O=C(/C=C/c1ccco1)NC(=S)N1CCCCC1`: the activation (rescue from dofetilide block), less the hit threshold was -8.68%. With `CCn1c(=S)[nH]c2sc3c(c2c1=O)CCCCC3`, the activation (rescue from dofetilide block), less the hit threshold is 37.3% (active). On to `CCOC(=O)Cc1cc(=O)[nH]c(=O)[nH]1`, for which the activation (rescue from dofetilide block), less the hit threshold is -4%. Consider `Cc1ccc2c(c1)N(S(=O)(=O)c1cc(-c3cc(C)no3)ccc1C)CCO2`, for which the activation (rescue from dofetilide block), less the hit threshold is -7.78%. In the case of `Cc1cc(O)c(C2(O)C(=O)Nc3ccccc32)cc1C` (stereo not given) it was -4.06%; in that of `Cc1c(C)c2c(OCC(=O)N[C@@H](C(=O)O)c3ccccc3)cc3c(c2oc1=O)CCC(C)(C)O3`, -2.69%. In the case of `N#Cc1cccc(CN2CCC(=O)N(CCO)CC2)c1`, the activation (rescue from dofetilide block), less the hit threshold is 1.97%. In the case of `O=c1[nH]c(/C=C\c2cccc(C(F)(F)F)c2)nc(O)c1[N+](=O)[O-]` it was -0.14%. The same measure for `NS(=O)(=O)c1cccc(NC(=O)CC23CC4CC(CC(Br)(C4)C2)C3)c1`: -7.94%; for `CCC1(C)Cc2c(sc3nc4n(c(=O)c23)CCCS4)CO1` (stereo not given): -3.92%; for `CC1(C)Cc2cccc(OCC(=O)Nc3nccs3)c2O1`: 7.68% (active).

For `CCCCn1c(=S)[nH]c2ncccc2c1=O`, the activation (rescue from dofetilide block), less the hit threshold is -2.34%. The same measure for `Cc1ccn(C(CC(=O)c2ccc(Br)cc2)C(=O)O)n1` (stereo not given): 5% (active). Regarding `CCOc1ccc(CCN2C(=O)c3cccnc3C2=O)cc1OCC`, the activation (rescue from dofetilide block), less the hit threshold was -5.29%.

For `Cc1c(NC(=O)C(C)Oc2cccc(Cl)c2)c(=O)n(-c2ccccc2)n1C` (stereo not given), the activation (rescue from dofetilide block), less the hit threshold is -2.29%. Take `COc1cc(-c2noc(C3CCCN(S(=O)(=O)c4cccc(Cl)c4)C3)n2)cc(OC)c1OC` (stereo not given): the activation (rescue from dofetilide block), less the hit threshold is -11.3%. Consider `CCOC(=O)c1c(NC(=S)Nc2ccccc2)sc2c1CCN(C)C2`, for which the activation (rescue from dofetilide block), less the hit threshold is -15.5%. For `Oc1c(Cl)cc(Cl)cc1/C=N/c1ncn[nH]1`, the activation (rescue from dofetilide block), less the hit threshold was 15.4% (active). In the case of `CCSc1ccccc1C(=O)NCc1ccc(OC)cc1`, the activation (rescue from dofetilide block), less the hit threshold is 0.47%. In the case of `COc1ccc(OC)c(C2C3=C(N=c4s/c(=C\c5cccc(O)c5)c(=O)n42)c2ccccc2CC3)c1` (stereo not given) it was -0.7%; in that of `COC(=O)c1sc(NC(=O)c2csc3c2CCCC3)nc1C`, -6.43%. For the compound `CCOC(=O)CCCN1CC(O)=C(c2nc3ccccc3s2)C1=N`, the activation (rescue from dofetilide block), less the hit threshold was -12%. Turning to `CC12c3ccccc3C(c3ccccc31)C1C(=O)N(Cc3cccnc3)C(=O)C12` (stereo not given), the activation (rescue from dofetilide block), less the hit threshold was -9.37%. The same measure for `CC(C)(C)c1cc(P(=O)(c2ccccc2)c2ccccc2)ccc1O`: -11.2%; for `O=C(CSc1ccccn1)N1CCN(S(=O)(=O)c2ccc(Cl)cc2)CC1`: -10.1%; for `COc1ccc(/C=C2/S/C(=N/N=C3\CC4CCC3(C)C4(C)C)NC2=O)cc1` (stereo not given): 19.7% (active).

As to `COC(=O)c1sc(NC(=S)NC(=O)c2ccc(C)cc2)nc1C`, the activation (rescue from dofetilide block), less the hit threshold is 7.72% (active). With `O=[N+]([O-])c1ccc(N2CCN(c3ccc(F)cc3)CC2)cn1`, the activation (rescue from dofetilide block), less the hit threshold is -4.38%.

For the compound `CCc1cc2c(=O)c(-c3ccon3)c(N)oc2cc1OC`, the activation (rescue from dofetilide block), less the hit threshold is 5.25% (active). Turning to `CC(=O)N1CCN(S(=O)(=O)c2ccc(C)c([N+](=O)[O-])c2)C1C(C)C` (stereo not given), the activation (rescue from dofetilide block), less the hit threshold was -8.18%. On to `COC(=O)CNC(=O)C(CCSC)NC(C)=O` (stereo not given) (Ac-[ξM]-Gly-OMe), for which the activation (rescue from dofetilide block), less the hit threshold is -1.31%. `Cc1ccc(NC(=O)C(CC(=O)O)C2CCCO2)c(C)c1` (stereo not given): the activation (rescue from dofetilide block), less the hit threshold is -3.96%. In the case of `O=C(NC1CCCC1)C(c1c(F)cccc1Cl)N(C(=O)c1csnn1)C1CC1` (stereo not given) it was -2.39%; in that of `COCCCNC(=O)CN1C(=O)CSc2ccc(S(=O)(=O)N3CCOCC3)cc21`, -5.64%; in that of `S=c1[nH]c(-c2cccs2)cn1-c1ccccc1`, 8.23% (active). On to `CS(=O)(=O)N(CC(=O)NC1CCCC1)Cc1ccc(F)cc1`, for which the activation (rescue from dofetilide block), less the hit threshold was 1.73%. Regarding `CC(C)c1nc2ccc(C(=O)O)cc2[nH]1`, the activation (rescue from dofetilide block), less the hit threshold was -0.43%. In the case of `CCOC(=O)CSC1=N/C(=C/c2ccc(-n3cncn3)cc2)C(=O)N1C(C)=O` it was -12%. For `CCOC(=O)c1ccc(Nc2cc3ccccc3c(=O)[nH]2)cc1`, the activation (rescue from dofetilide block), less the hit threshold is -10.6%. The same measure for `Nc1nnnn1/N=C/c1cccc(Br)c1`: -0.31%; for `Cc1ccc(C(=O)NC(=S)Nc2ccccc2C)cc1`: -5.4%; for `CCCN(C(=O)CSc1nnnn1C)c1c(N)n(Cc2ccccc2)c(=O)[nH]c1=O`: -7.93%. For `S=c1ccc2ccccc2[nH]1`, the activation (rescue from dofetilide block), less the hit threshold was -11.4%. With `N#Cc1c(-c2ccc(F)cc2)cc(C2CC2)nc1SCC(=O)c1cccs1`, the activation (rescue from dofetilide block), less the hit threshold is 8.07% (active). For `FC(F)(F)Oc1ccc(NC(=S)NCc2ccccc2)cc1`, the activation (rescue from dofetilide block), less the hit threshold was -9.66%. Take `O=C(COC(=O)c1cc(S(=O)(=O)N2CCCCC2)ccc1Cl)NCc1ccco1`: the activation (rescue from dofetilide block), less the hit threshold is -13.9%. For `N#Cc1c(-c2ccccc2)cc(-c2ccccc2)nc1SCC(=O)O`, the activation (rescue from dofetilide block), less the hit threshold was -12.9%. For the compound `O=C(Cn1cnc2ccccc2c1=O)Nc1cccc(S(=O)(=O)N2CCCCC2)c1`, the activation (rescue from dofetilide block), less the hit threshold was -13.8%.

Take `C=CCN1C=C2C(=O)C(C)(OC(=O)CCc3ccccc3)C(=O)C=C2C=C1c1ccc(C#N)cc1` (stereo not given): the activation (rescue from dofetilide block), less the hit threshold is -7.84%. The same measure for `Cc1ccc2c(c1)nnc1nnc(SCC(=O)O)n12`: 1.69%.

As for `OC1CN=C2Sc3ccccc3N2C1` (stereo not given), the activation (rescue from dofetilide block), less the hit threshold is 4.61% (active). As for `Cc1cccc(C)c1NC(=O)CS(=O)CC(=O)N1CCN(c2ccccc2)CC1` (stereo not given), the activation (rescue from dofetilide block), less the hit threshold is -5.6%. In the case of `CCOc1ccc2nc(N(CCCN(C)C)C(=O)c3ccc(C(=O)c4ccccc4)cc3)sc2c1` it was -26.7%; in that of `Cn1c(SCC(=O)N2CCCC2)nnc1-c1ccc2c(c1)OCO2`, -8.24%; in that of `Cc1cc(C)cc(NC(=O)NC2CCCCCCC2)c1`, -9%. In the case of `N#CC1=C(N)N(c2ccc(F)cc2)C(=O)C1` it was 3.49%. For `O=C(O)CCCCOn1ccnc1`, the activation (rescue from dofetilide block), less the hit threshold is -8.74%.
